Experimental data from PubChem BioAssay AID489043 (National Center for Advancing Translational Sciences (NCATS), 2010).
Records with an inconclusive call do not appear. Calls of active or inactive are those of the source. The call rests on the fitted dose curve; in most records, active means well fitted activation curve with a large enough effect; inconclusive means small, poorly fitted or top-dose-only effect; inactive means flat fitted curve, though single readings scatter.

Molecular target: Relaxin receptor 2 (Homo sapiens) (UniProt Q8WXD0)
Sequence (Q8WXD0 whole entry, looked up): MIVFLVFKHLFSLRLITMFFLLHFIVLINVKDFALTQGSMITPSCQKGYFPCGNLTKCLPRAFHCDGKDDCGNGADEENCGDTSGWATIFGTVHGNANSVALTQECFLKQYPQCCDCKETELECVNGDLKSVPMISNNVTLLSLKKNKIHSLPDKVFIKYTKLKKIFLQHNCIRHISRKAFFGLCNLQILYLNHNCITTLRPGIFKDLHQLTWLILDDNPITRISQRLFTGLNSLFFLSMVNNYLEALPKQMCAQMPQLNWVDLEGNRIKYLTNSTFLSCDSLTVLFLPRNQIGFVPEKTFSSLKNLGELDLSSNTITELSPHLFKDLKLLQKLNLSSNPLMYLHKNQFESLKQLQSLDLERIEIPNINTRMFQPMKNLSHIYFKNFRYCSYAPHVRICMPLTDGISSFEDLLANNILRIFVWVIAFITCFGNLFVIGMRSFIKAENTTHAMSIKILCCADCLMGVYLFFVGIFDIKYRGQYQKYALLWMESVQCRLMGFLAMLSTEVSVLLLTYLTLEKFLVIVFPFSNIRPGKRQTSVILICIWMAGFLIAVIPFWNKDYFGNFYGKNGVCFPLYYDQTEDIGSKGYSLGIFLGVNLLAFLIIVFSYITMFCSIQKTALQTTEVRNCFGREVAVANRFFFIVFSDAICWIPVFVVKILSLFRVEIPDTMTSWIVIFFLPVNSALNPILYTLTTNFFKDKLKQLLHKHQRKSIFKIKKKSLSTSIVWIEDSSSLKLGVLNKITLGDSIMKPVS
Test: qHTS Assay for Agonists of the Relaxin Receptor RXFP1: RXFP2 Hit Validation; further: nearly all actives have a fitted effect of over 65% in size
Conditions: HEK293 RXFP2 cAMP TR-FRET, 30 min; series mostly up to 115 µM; activation: at the top concentration
Procedure, shortened: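 Selectivity counter-assay for cAMP accumulation: RXFP2-HEK293 cells given compounds with Ro 20174 for 30 min at 37C, then lysed for TR-FRET cAMP detection. Data scaled to 29 nM porcine relaxin (100%); Hill-equation EC50.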
Potency means the concentration at half of the fitted maximal effect.

Potency, active:
O=C(O)c1cc(-c2ccc(Br)s2)nc2ccccc12 3.46 µM
C=CCNC(=O)NC(=O)COC(=O)c1nc2nccc(C)n2n1 34.6 µM
S=c1nc[nH]c2c1[nH]c1ccccc12 6.9 µM
O=c1oc2cc(O)c(Cl)cc2c2ccccc12 6.9 µM
Cc1cccc2cc(C#N)c(SCC(=O)NCc3cccs3)nc12 19.4 µM
CCOP1(=O)OCC2OC(n3cnc4c(N)ncnc43)C(O)C2O1 (stereo not drawn) 7.76 µM
CCCN(CCC)S(=O)(=O)c1cc(CN2C(=O)c3cccnc3C2=O)ccc1OC 24.5 µM
O=S(=O)(c1cccc(-c2cn3cccnc3n2)c1)N1CCOCC1 34.6 µM
Cn1c(=O)c2sccc2n2c(CCCC(=O)NCc3ccco3)nnc12 34.6 µM
Cn1c(=O)c2c(ncn2CC(=O)N/N=C/c2cn[nH]c2-c2ccc(F)cc2)n(C)c1=O 21.8 µM
CCOc1ccc2cc(C#N)c(SCC(=O)NC(C)CC)nc2c1 (stereo not drawn) 6.15 µM
Cn1c(=O)c2sccc2n2c(CCCC(=O)NCCc3ccc(S(N)(=O)=O)cc3)nnc12 43.6 µM
O=C(NC1CCCCCC1)c1cc2c(=O)n3ccccc3nc2s1 38.9 µM
CCN1CCN(C(=O)CCc2nnc3ccc(N4CCC5(CC4)OCCO5)nn23)CC1 38.9 µM
Cc1cc(C)nc(/N=C(\N)Nc2ccc(S(=O)(=O)Nc3nccc(C)n3)cc2)n1 34.6 µM
Cc1noc(NS(=O)(=O)c2ccc(N3Cc4ccccc4C3=O)cc2)c1C 11.9 µM

activation, inactive:
O=C(Nc1ccccc1C(=O)N1CCN(c2ccccc2)CC1)c1ccco1 -2.96% [at 125 µM]
Nc1nnc(CC(=O)N/N=C/c2ccc(-c3ccc(Cl)cc3Cl)o2)s1 7.15%
Cc1ccc(CN(C)C(=O)c2ccc3c(c2)NC(=O)CS3)o1 -25.2%
c1ccc(COn2nnc3ccccc32)c(COn2nnc3ccccc32)c1 1.12% [at 44.7 µM]
CCN(CC)CCCCCC(=O)Nc1ccccc1C(=O)Nc1ccccc1 -1.53% [at 125 µM]
Cn1c(N)c(C(=O)CSc2nnc(NC3CCCCC3)s2)c(=O)n(C)c1=O -14.8%
CN(C)c1ccc2nc3c(=O)[nH]c(=O)nc-3n(CC(O)C(O)C(O)CO)c2c1 (stereo not drawn) 15.5%
Cc1cccc(C(=O)Nc2ccccc2C(=O)NCc2ccco2)c1 13% [at 125 µM]
Cc1ccccc1NC(=O)c1ccccc1NC(=O)c1ccco1 -2.61% [at 125 µM]
COc1ccc(CC(=O)N/N=C/c2cccnc2)cc1OC -3.6%
Cc1cccc(NC(=O)c2ccccc2NC(=O)C2CCCCC2)c1C 4.02% [at 125 µM]
CCOC(=O)CNC(=O)CSc1ccc2nnc(-c3cccnc3)n2n1 -13.2%
Cc1ccc(CN(C)C(=O)c2ccccc2NC(=O)c2ccccc2)o1 -1.29% [at 125 µM]
CN(C)c1ccc(NC(=O)C2C3C=CC(C3)C2C(=O)O)cc1 (stereo not drawn) -6.82%
COc1ccc(/C=C2/SC(=O)N(CC(=O)Nc3cc(C)on3)C2=O)cc1OC -62%
CCN(c1ccccc1)S(=O)(=O)c1ccc(OC)c(NC(=O)C2CC(=O)N(Cc3ccccc3)C2)c1 (stereo not drawn) -2.75%
O=C1CN(c2nc3ccccc3n3cnnc23)CC(=O)N1CCc1ccccc1 9.22% [at 44.7 µM]
